Experimental data published in PubChem BioAssay.
Values without a mark were called inactive. The rule behind the calls is not given here.

Each molecule was assayed on Aerobactin synthetase IucA (Klebsiella pneumoniae hvKP1) (assay: IucA enzyme inhibition, primary screen, biochemical, Spectrum library (AID 1346200;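 note: 100% = wells without compound and 0% = wells lacking enzyme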)). Conditions: malachite green pyrophosphate, A620, at 8 µM, hits give low values.

Structure (SMILES) | activity remaining
C/C(=C\CO)CC[C@H](C)CCC[C@H](C)CCCC(C)C | 121%
CC(C)=CCc1c2c(c3occ(-c4ccc(O)c(O)c4)c(=O)c3c1O)C=CC(C)(C)O2 | 120%
C=C(CC)C(=O)c1ccc(OCC(=O)O)c(Cl)c1Cl | 100%
CN(C)c1ccc2nc3ccc(=[N+](C)C)cc-3sc2c1 | 104%
CC1Cc2ccccc2N1NC(=O)c1ccc(Cl)c(S(N)(=O)=O)c1 (stereo unspecified) | 101%
C[C@@H]1CC2C3C[C@H](F)C4=CC(=O)C=C[C@]4(C)[C@@]3(F)[C@@H](O)C[C@]2(C)[C@@]1(O)C(=O)COC(=O)C(C)(C)C (stereo partly specified) | 98.9%
CN1C(CC(=O)c2ccccc2)CCCC1CC(O)c1ccccc1 (stereo unspecified) | 108%
Nc1ncnc2c1ncn2C1O[C@H](COP(=O)(O)O)[C@@H](O)[C@H]1O (stereo partly specified) | 98%
CN(C)CC[C@H](c1ccc(Cl)cc1)c1ccccn1 | 90.6%
C/C=C(/C)C(=O)O[C@H]1CC[C@@]2(C)[C@@H]3CC[C@H]4[C@]5(O)C[C@H](O)[C@@]6(O)[C@@H](CN7C[C@@H](C)CC[C@H]7[C@@]6(C)O)[C@]5(O)C[C@@]42OC13O | 103%
CCC(C(=O)O)c1ccccc1 (stereo unspecified) | 123%
N#Cc1ccc2c(c1)N(CCCN1CCC(O)CC1)c1ccccc1S2 | 111%
CC(C)(C)NC[C@@H](O)COc1nsnc1N1CCOCC1 | 99.4%
COc1c2ccoc2nc2c(OC)c(OCC(O)C(C)(C)O)ccc12 (stereo unspecified) | 98%
CC(C)c1cccc(O)c(=O)c1 | 123%
Cc1ccc(C(C)C)cc2c(C)ccc1-2 | 121%
COc1ccc2cc1Oc1ccc(cc1)C[C@H]1c3cc(c(OC)cc3CCN1C)Oc1c(OC)c(OC)cc3c1[C@H](C2)N(C)CC3 | 108%
O=C(O)C1CC(C2CCCCN2)CN2CCCCC12 (stereo unspecified) | 115%

Structure (SMILES) | activity remaining
CC(=O)O[C@@H]1CC2C(C)(C)C(=O)CC[C@]2(C)C2CC[C@@]3(C)[C@H](c4ccoc4)OC(=O)C4OC43[C@@]21C (stereo partly specified) | 110%
CC1(C)C[C@@H]2C(=O)CC[C@H]3O[C@]3(C)CC[C@H]21 | 110%
NC[C@H]1O[C@H](O[C@H]2[C@H](O)[C@@H](O[C@H]3O[C@H](CO)[C@@H](O)[C@H](N)[C@H]3O)[C@H](N)C[C@@H]2N)[C@H](N)[C@@H](O)[C@@H]1O | 108%
O=C(O)C1=C[C@@H](O)[C@@H](O)[C@H](O)C1 | 86.3%
CCn1cc(C(=O)O)c(=O)c2cc(F)c(N3CCNCC3)cc21 | 115%
NC(N)=Nc1nc(CSCC/C(N)=N\S(N)(=O)=O)cs1 | 113%
O=c1cc(-c2ccc(O)cc2)oc2cc(O[C@@H]3O[C@H](CO)[C@@H](O)[C@H](O)[C@H]3O[C@@H]3OC[C@](O)(CO)[C@H]3O)cc(O)c12 | 103%
CC(C)(O)[C@@H]1CC[C@](C)([C@H]2[C@@H](O)C[C@@]3(C)C4C[C@H](O[C@@H]5O[C@H](CO)[C@@H](O)[C@H](O)[C@H]5O)C5C(C)(C)[C@@H](O[C@@H]6OC[C@@H](O)[C@H](O)[C@H]6O)CC[C@@]56C[C@@]46CC[C@]23C)O1 (stereo partly specified) | 93%
CC/C(=C(/CC)c1ccc(O)cc1)c1ccc(O)cc1 | 104%
COC(=O)c1c(C)cc(OC)cc1O | 98.9%
CO[C@@]1(NC(=O)C(C(=O)O)c2ccc(O)cc2)C(=O)N2C(C(=O)O)=C(CSc3nnnn3C)CO[C@@H]21 (stereo partly specified) | 102%
Nc1ncnc2c1ncn2[C@@H]1O[C@H](CO)[C@@H](O)[C@@H]1O | 107%
COc1ccc(C2Sc3ccccc3N(CCN(C)C)C(=O)C2OC(C)=O)cc1 (stereo unspecified) | 114%
C[C@]12CCC3c4ccc(O)cc4CCC3C1CC[C@@H]2OC(=O)CCC1CCCC1 (stereo partly specified) | 124%
O=C(O)c1cc(=O)c(O)c2c(O)c(O)ccc2c1 | 90.4%
C=C[C@@](C)(O)CCC1C(=C)C[C@H](O)C2C(C)(C)CCCC12C (stereo partly specified) | 123%
CC(C)Cc1ccc(C(C)C(=O)O)cc1 (stereo unspecified) | 90.9%
CCC(CCC(C)[C@H]1CCC2C3CC=C4C[C@@H](O)CC[C@]4(C)C3CC[C@@]21C)C(C)C (stereo partly specified) | 114%
